IL-1B inflam inh = blocks inflammasome-driven IL-1 beta release; activity change, % at 57.5 µM; 4.7% of 360,000 active; AID 743279; THP-1 LPS/ATP IL-1B secretion, AlphaLISA, 16 h; active compounds read low; in the data active = activity change below about -50%; inconclusive = mostly about -30% to -49%
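Secreted IL-1B measured by AlphaLISA bead assay after 16 h compound exposure of THP-1 cells; compounds (final up to 57.5 uM) added 1 h before LPS (250 ng/mL) and ATP (1.25 mM) stimulation; lower signal means less secretion.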
TDP1 block = TDP1 (human) enzyme inhibition | Q9NUW8 | recombinant TDP1, AlphaScreen DNA substrate cleavage | Potency, µM (series often up to 130 µM), usual class: inhibitors | 0.28% of 350,000 active; note: nearly all actives have a fitted effect of over 40% in size
Target sequence (Q9NUW8 whole entry, looked up): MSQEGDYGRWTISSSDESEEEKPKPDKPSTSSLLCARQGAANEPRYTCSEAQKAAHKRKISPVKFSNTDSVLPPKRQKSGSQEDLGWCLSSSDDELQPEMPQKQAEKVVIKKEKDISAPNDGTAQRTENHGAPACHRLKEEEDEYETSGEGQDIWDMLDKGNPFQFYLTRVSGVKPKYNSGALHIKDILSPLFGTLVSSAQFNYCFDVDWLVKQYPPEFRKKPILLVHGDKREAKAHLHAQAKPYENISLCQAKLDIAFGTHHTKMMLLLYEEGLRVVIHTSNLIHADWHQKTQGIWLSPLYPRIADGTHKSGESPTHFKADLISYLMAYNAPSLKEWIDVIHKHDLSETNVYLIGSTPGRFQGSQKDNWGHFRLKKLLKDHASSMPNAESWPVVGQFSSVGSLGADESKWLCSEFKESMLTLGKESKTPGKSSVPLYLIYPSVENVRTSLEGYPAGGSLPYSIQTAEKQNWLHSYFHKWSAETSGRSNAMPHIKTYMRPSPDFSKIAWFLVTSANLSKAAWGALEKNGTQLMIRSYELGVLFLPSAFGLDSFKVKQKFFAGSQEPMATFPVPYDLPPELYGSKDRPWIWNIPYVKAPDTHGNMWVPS
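AlphaScreen read-out: signal falls as enzyme removes the 3' tyrosine-FITC from a 5'-biotinylated DNA oligo (15 nM, 5 min, RT). Enzyme was E. coli-made recombinant Tdp1 at 1 nM, exposed to compound for 15 min beforehand; beads 10 ug/ml, 10 min.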
HepG2 tox = counter-screen for TGF-b inhibitors: cytotoxicity in HepG2 cells; HepG2 CAGA-GFP viability, ATP luminescence, 18 h; 0.76% of 410,000 active; Potency, µM (highest dose often 46.1 µM), usual class: cytotoxic
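HepG2 CAGA-GFP cells (1000/well, DMEM with 1% FBS) received compound, then TGF-beta at 500 pg/mL final, and were incubated 18 hours at 37 degrees C. Viability was read by CellTiter-Glo luminescence. Media-only wells were set as complete cell-killing and DMSO as no toxicity.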
TGFb SMAD3 inh = blocks TGF-b signaling; Potency, µM (highest dose often 46.1 µM), hits mostly inhibitors; 1.2% of 410,000 active; HepG2 CAGA-GFP TGF-b/SMAD3 reporter, GFP fluorescence, 18 h; TGF-beta stimulated, 500 pg/mL final; note: nearly all actives have a fitted effect of over 65% in size
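GFP signal (ex488/em500-530) from TGF-beta-stimulated HEPG2 CAGA-GFP cells, 500 pg/mL final, 18 h at 37 degrees C in DMEM plus 1% FBS, normalized to unstimulated and DMSO-stimulated controls.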
DT40 TDP1 no CPT = qHTS for Inhibitors of human tyrosyl-DNA phosphodiesterase 1 (TDP1): qHTS in cells in absence of CPT | DT40 Tdp1-/- hTDP1 cells, no CPT, ATP luminescence, 48 h | Potency, µM (titrated, usually from 46.2 µM), most hits filed as inhibitors | 15% of 420,000 active; note: nearly all actives have a fitted effect of over 55% in size
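A cellular qHTS used chicken DT40 cells lacking endogenous Tdp1 but carrying stably transfected human TDP1. Compounds were applied without camptothecin, and cell growth kinetics were judged by ATP-dependent luminescence after ≥48 hr.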
DT40 TDP1 CPT = DT40-hTDP1 cell growth loss with CPT; Potency, µM (top dose mostly 46.2 µM), hits mostly inhibitors; chicken DT40 Tdp1-/-;hTDP1 cells + 20 nM CPT, ATP luminescence, 48 h; 12% of 420,000 active; AID 686979; note: nearly all actives have a fitted effect of over 55% in size
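Chicken DT40 Tdp1-/- cells complemented with human TDP1, 400 cells/well, exposed to compounds plus 20 nM camptothecin for at least 48 h at 37 C; viability read as ATP content by CellTiter-Glo luminescence.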
Large screens that a line does not name were inactive. This is a sample that favours compounds with a hit; in the whole collection about 19% have one here. Unless noted, calls come from the whole dose curve; as a rule, active = well fitted curve in the direction sought with a large enough effect; inconclusive = small, poorly fitted or top-dose-only effect, or another doubt; inactive = no such curve, though single readings can be large; an effect the other way counts as inactive or inconclusive.

CC(=O)O[C@H]1C2OC(=O)C(C)=C2[C@@H]2OC(=O)[C@]3(CCC4OC41C)OC23 (some centres undefined)	IL-1B inflam inh -72, DT40 TDP1 no CPT inconclusive, DT40 TDP1 CPT 15µM
O=C(NC1CCCC1)c1cccc2c1C(=O)c1ccc(/C=C/c3ccccc3)cc1S2(=O)=O	DT40 TDP1 no CPT 18µM, DT40 TDP1 CPT inconclusive
CC(C)C(=O)Nc1cccc(S(=O)(=O)NC2=NCCC2)c1	none (no result: TDP1 block)
Cc1nc2ccccc2c(=O)n1CCc1ccc(O)cc1	none (no result: TDP1 block)
COc1ccc(C2Nc3ccccc3C(=O)N2Cc2ccccc2)cc1OCc1ccc(NC(C)=O)cc1 (centres undefined)	none (no result: IL-1B inflam inh, HepG2 tox, TGFb SMAD3 inh, DT40 TDP1 no CPT, DT40 TDP1 CPT)
COC(=O)c1ccc(Cl)cc1NC(=O)N1CC2CCCN2c2ccccc21 (centres undefined)	DT40 TDP1 no CPT inconclusive, DT40 TDP1 CPT inconclusive (no result: IL-1B inflam inh)
Cn1c(=O)c(Cc2ccccc2)c(O)c2ccccc21	DT40 TDP1 CPT inconclusive
CCOc1ccc(CN(CCc2ccc3c(c2)OCO3)Cc2cc(OC)cc(OC)c2)cc1	DT40 TDP1 no CPT inconclusive, DT40 TDP1 CPT inconclusive (no result: IL-1B inflam inh, TDP1 block)
CCOC(=O)c1ccc(N2C(=O)c3n[nH]c(C)c3C2c2ccccc2)cc1 (centres undefined)	none
COc1ccc(-n2ncc(C(=O)NCCc3ccsc3)c2C2CCN(C(=O)OC(C)(C)C)CC2)cc1	DT40 TDP1 no CPT inconclusive, DT40 TDP1 CPT 23µM (no result: IL-1B inflam inh)
COc1cc(NCC2COc3c(ccc(OC)c3OC)C2=O)c([N+](=O)[O-])cc1OC (centres undefined)	TGFb SMAD3 inh inconclusive, DT40 TDP1 no CPT 18µM, DT40 TDP1 CPT 18µM (no result: TDP1 block)
CCOc1ccc(CC(=O)Nc2c(C(=O)c3ccccc3)oc3ccc(OC)cc23)cc1OCC	none (no result: IL-1B inflam inh)
COC(=O)c1c(C)oc2ccc(NS(=O)(=O)c3cccs3)cc12	DT40 TDP1 CPT inconclusive
c1c2c(cc3sc(N4CCOCC4)nc13)OCCO2	DT40 TDP1 no CPT 18µM, DT40 TDP1 CPT inconclusive
COc1ccccc1CNC(=O)c1ccc2c(c1)sc1nc(-c3ccc(F)cc3)cn12	DT40 TDP1 no CPT 8.2µM, DT40 TDP1 CPT 7.3µM (no result: IL-1B inflam inh)
CC(C)c1ccc(NC(=O)C(C)N(c2ccccc2)S(C)(=O)=O)cc1 (centres undefined)	DT40 TDP1 no CPT inconclusive, DT40 TDP1 CPT inconclusive (no result: IL-1B inflam inh, TDP1 block)
CCN(CC)CCOC(=O)c1ccc(N)cc1Cl	none (no result: IL-1B inflam inh, TDP1 block, HepG2 tox, TGFb SMAD3 inh)
COCCNC(=O)/C(C#N)=C/c1cc(Br)c(O)c(OC)c1	none
CCn1c(=O)c2sccc2n2c(CCCC(=O)N3CCN(c4ccccn4)CC3)nnc12	DT40 TDP1 no CPT inconclusive, DT40 TDP1 CPT inconclusive
O=c1[nH]ccc2c(O)cccc12	DT40 TDP1 no CPT 21µM, DT40 TDP1 CPT inconclusive
Cc1cc(S(=O)(=O)Nc2ccc3oc4c(c3c2)CCCC4)ccc1Cl	TGFb SMAD3 inh 16µM, DT40 TDP1 no CPT 23µM, DT40 TDP1 CPT 21µM (no result: IL-1B inflam inh, TDP1 block)
Cc1ccc(-c2nc3ccccc3[nH]2)cc1NC(=O)COc1ccc(Cl)cc1Cl	DT40 TDP1 no CPT 5.2µM, DT40 TDP1 CPT 6.5µM (no result: IL-1B inflam inh)
CC(=O)N1N=C(c2ccccc2)CC1c1cn(Cc2ccccc2)c2ccccc12 (centres undefined)	TGFb SMAD3 inh inconclusive, DT40 TDP1 no CPT inconclusive, DT40 TDP1 CPT 18.4µM
CCC(Sc1nc(C)cc(=O)[nH]1)C(=O)Nc1sc2c(c1C#N)CCCC2 (centres undefined)	DT40 TDP1 no CPT 16µM, DT40 TDP1 CPT 16µM
COc1ccc(C(CNC(=O)c2oc3ccc(Cl)cc3c2C)N2CCCCC2)cc1 (centres undefined)	DT40 TDP1 no CPT 23µM, DT40 TDP1 CPT 16µM
COc1ccccc1NC(=O)C1=C(C)Nc2ncnn2C1c1cccn1C (centres undefined)	none (no result: IL-1B inflam inh)
c1ccc(CN2CCN(C3CCCSc4ccccc43)CC2)cc1 (centres undefined)	DT40 TDP1 no CPT 23µM, DT40 TDP1 CPT inconclusive (no result: TDP1 block)

From PubChem BioAssay
